HCV inhibitor: qHTS Assay for Inhibitors of Hepatitis C Virus (HCV); Huh7.5.1 HCVcc-Cre infection, luciferase reporter, 44 h; Potency, µM (highest dose often 41.8 µM), for the others: at the top dose activity change, negative = inhibition, usual class: inhibitors; actives 3.4% (n = 340,000); AID 651820, 2012; active = well fitted inhibition curve with a large enough effect; inconclusive = small, poorly fitted or top-dose-only effect, or another doubt; inactive = no such curve, though single readings can be large or run the other way; note: potency is the fitted concentration of half-maximal effect
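Antiviral activity was scored by luciferase reporter output from cells infected with HCVcc-Cre (~0.5 moi) in presence of compound, 44 h infection period, cells seeded 1,000/well 4 h prior.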
FMDV antiviral: High Throughput Screening for Foot and Mouth Disease Virus Antivirals. FMDV antiviral cell-based qHTS. actives 1.2% (n = 410,000). Potency, µM (highest dose often 57.9 µM), for inactives: at the top dose activity change, negative = inhibition, hits mostly inhibitors. AID 1159524, 2015; calls by dose curve; tested in HEK293T cells; note: read-out not given here; potency is the fitted concentration of half-maximal effect; nearly all actives have a fitted effect of over 45% in size
Vaccinia mCherry: qHTS for Stage-Specific Inhibitors of Vaccinia Orthopoxvirus: mCherry Reporter Primary qHTS; actives 0.63% (n = 310,000); Potency, µM (series often up to 36.5 µM), inactives show at the top dose activity change, negative = inhibition, actives largely listed as inhibitors; Vaccinia virus mCherry reporter infection, fluorescence; calls by dose curve; tested in A549 cells; note: potency is the fitted concentration of half-maximal effect; nearly all actives have a fitted effect of over 35% in size
VACV Venus inh: qHTS for Stage-Specific Inhibitors of Vaccinia Orthopoxvirus: Venus Reporter Primary qHTS; Vaccinia virus Venus reporter expression, fluorescence; Potency, µM (doses to about 36.5 µM), for the others: at the highest dose activity change, negative = inhibition, usual class: inhibitors; actives 0.46% (n = 330,000); AID 720580, 2013; calls by dose curve; tested in A549 cells; note: potency is the fitted concentration of half-maximal effect; nearly all actives have a fitted effect of over 30% in size
HCMV inh: qHTS Assay for inhibitors of the human cytomegalovirus (HCMV); activity change, negative = inhibition, % at 57.5 µM; actives 4.5% (n = 410,000); HFF cells, HCMV-luciferase reporter, 72 h; active compounds read low; in the data active = activity change below about -60%; inconclusive = no clear call, values can overlap the other calls; inactive = above about -39%
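Human foreskin fibroblasts infected with luciferase-reporter HCMV at MOI 1 PFU/cell, compounds at two doses. Luciferase measured 72 h post infection; normalized to buffer-only basal and Salinomycin (10uM) controls.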
* = called active by the depositor; i = inactive; ? = inconclusive; . = no result given; [ ] = remark or other dose. Hits are enriched below; roughly 7.3% of the tested compounds scored in any of these assays. % is set by controls: 0 for no effect and ±100 for the full control effect.

SMILES	HCV inhibitor	FMDV antiviral	Vaccinia mCherry	VACV Venus inh	HCMV inh
CCOCCCNc1nc(C(F)(F)F)nc2c1nnn2Cc1ccccc1Cl	11µM*	?	.	.	?
O=[N+]([O-])c1ccc(S(=O)(=O)Nc2nc3ccccc3nc2Nc2ccccc2)cc1	?	-16%	7%	-4%	-80*
Cc1cc(C(=O)Nc2c(C)nn(Cc3ccc(F)cc3)c2C)no1	.	-11%	-11%	-4%	4
CCc1ccc(NC(=O)C[n+]2cc(-c3ccc(C)cc3)n3c2CCC3)cc1	?	?	.	.	19
Cc1ccc(-n2nc3c(=O)n(C(C)C(=O)NCc4ccco4)nc(C)c3c2C)cc1 (centres undefined)	0%	-13%	-21%	-17%	-26
CCOC(=O)c1c(NC(=O)COC(=O)Cc2c[nH]c3ccccc23)sc(C(=O)N(C)C)c1C	14µM*	-23%	-18%	-12%	32
CCOc1cc(/C=N\Nc2ncc(F)c(N3CCOCC3)n2)ccc1Oc1nc(Cl)ncc1F	10µM*	16µM*	i	-24%	-73*
CCOc1cc(NC(=S)NCCCN(C)C)c(OCC)cc1NC(=O)c1cccs1	?	0%	-14%	-9%	-64*
CCc1ccccc1NC(=S)N1CCN(c2ccccn2)CC1	5%	?	-9%	-10%	-102*
Cc1ccc(C(=O)N/N=C\c2ccc(-c3ccc(Cl)c(Cl)c3)o2)cn1	-8%	?	-18%	?	?
O=C(Nc1cccc(S(=O)(=O)N2CCCCC2)c1)c1cccs1	?	-22%	-17%	-10%	-32
COc1ccc(CNCC(O)COc2cccc3c2OC(C)(C)C3)cc1 (centres undefined)	?	-30%	?	-22%	-64*
COc1ccc(-c2cn(-c3ccc(C)c(Cl)c3)c(=S)[nH]2)cc1OC	?	?	?	-26%	-66*
COc1ccc(CC(=O)OCC(=O)Nc2cc(Cl)ccc2C)cc1	-5%	-4%	-18%	19%	21
CC1(C)CCCC2(C)C3C(O)CC2(C)C(O)C31 (centres undefined)	.	-18%	i	0%	.
Cc1onc(-c2c(Cl)cccc2Cl)c1C(=O)c1c[nH]c(C(=O)NCC2CCCO2)c1 (centres undefined)	11µM*	?	-11%	-10%	-6
CCOC(=O)[C@]12Cc3cc(Cl)ccc3[C@H]1N(Cc1ccccc1)C(=O)c1cc(OC)ccc12	.	8.9µM*	?	?	-106*
COc1cccc(-c2cc(C(=O)Nc3ccncc3)c3ccccc3n2)c1	?	?	-12%	-18%	3
O=[N+]([O-])c1ccc(N2CCOCC2)c2c1no[n+]2[O-]	.	10µM*	?	55%	-101*
CCc1cc(C(=O)N2CCCC(N3CCN(c4cccc(C(F)(F)F)c4)CC3)C2)n(C)n1 (centres undefined)	10µM*	?	.	.	?
CCOC(=O)COc1ccc(Br)cc1/C=C/c1[nH]c(=O)[nH]c(=O)c1[N+](=O)[O-]	11%	28µM*	-14%	-13%	-25
CNc1cc(-c2ccc(OC)c(OC)c2)ncn1	.	22%	8%	-4%	95
Cc1nc2sc(-c3ccccc3)cc2c(=O)[nH]1	10µM*	.	-7%	-1%	64
COc1ccc(C(=O)Nc2ccc3nc4c(c(Nc5ccccc5OC)c3c2)CCCC4)c(OC)c1	.	-6%	i	-17%	-9
O=C(Nc1cccc(-c2nc3ncccc3o2)c1)c1sc2ccccc2c1Cl	?	14%	.	.	6
SMILES	HCV inhibitor	FMDV antiviral	Vaccinia mCherry	VACV Venus inh	HCMV inh
CN(c1cccc(NC(=O)CN(c2cccc(Cl)c2)S(=O)(=O)c2ccc(Cl)cc2)c1)S(C)(=O)=O	22µM*	0%	-7%	?	-40
COc1ccccc1NC(=S)N1CCN(C/C=C/c2ccccc2)CC1	5%	?	-9%	-18%	-72*
CCC(=O)N1CCc2cc(Br)cc(S(=O)(=O)NCC3CCCO3)c21 (centres undefined)	-2%	80%	.	.	-12
CC(C)Cc1ccc(CN2CCCC(NC(=O)c3cnc4ccccn4c3=O)C2)cc1 (centres undefined)	-11%	?	0%	-9%	-23
CC(=O)c1ccc(NC(=O)Cn2c3ncccc3c(=O)n2-c2ccc(C)cc2)cc1	.	-6%	-6%	-13%	-19
CN(CCc1ccccc1)C(=O)c1ccc(NC(=O)Cc2ccc(NC(=O)C3CCN(C(=O)C4CCCCC4)CC3)cc2)cc1	-24%[8.37 µM]	-28%	?	-23%	-60*
CCCCOc1ccc(C(=O)C(CN2CCOCC2)c2ccccc2)cc1 (centres undefined)	?	18µM*	16µM*	?	-107*
O=C(c1ccc(-c2ccc([N+](=O)[O-])cc2)o1)N1CCCCC1	-6%	42%	.	.	17
O=C(Cc1ccc(Cl)cc1Cl)Nc1ccc(OC(F)F)c(Cl)c1	?	-22%	-27%	-21%	?
Cc1ccc(CSCc2nc3ccccc3[nH]2)cc1	?	-1%	-16%	-20%	?
CN1/C(=C\C=N\O)C(C)(C)c2ccccc21	4%	-6%	-1%	-5%	2
CC1CCCCN1C(=O)Cn1cc(C=C2C(=O)N(C)C(=O)N(C)C2=O)c2ccccc21 (centres undefined)	23%	-28%	i	-10%	-63*
Cc1ccc(S(=O)(=O)N2CCOCC2)cc1NC(=O)c1cc(-c2ccccn2)nc2ccccc12	?	-18%	11µM*	?	-70*
CCOP(=O)(OCC)c1nc(-c2cccc3ccccc23)oc1NCc1ccccc1	0%	9%	-21%	-21%	-9
CC(C)C(=O)NC(c1ccccc1)c1cc([N+](=O)[O-])c2cccnc2c1O (centres undefined)	?	0%	?	?	-1
Cn1c(SCc2ccccc2Cl)nc2c([nH]c3ccccc32)c1=O	.	-14%	-3%	-3%	81
COc1cccc(NC(=O)CCSc2nc(-c3ccco3)cc(C(F)(F)F)n2)c1	.	-15%	-15%	-10%	-17
CN[C@H]1CCc2cc(OC)c(OC)c(OC)c2-c2ccc(OC)c(=O)cc21	-8%	-8%	?	?	-95*
CSc1nc2sc3c(c2c(=O)n1C)CCC3	?	10%	.	.	-13
Cc1[nH]c(-c2ccco2)nc1C(=O)O	18%	6%	.	.	-111*
O=C(Nc1ccccc1)NN(C(=O)CCl)c1ccccc1	?	20µM*	?	?	-102*
Cc1ccc(NCc2cccn2-c2nnc(N3CCC(C(=O)NCCC(C)C)CC3)s2)cc1	.	?	-15%	?	-67*
Cc1ccc(C2(CCNCc3ccc(N(C)C)cc3)CCOC(C(C)C)C2)cc1 (centres undefined)	?	-25%	-7%	-21%	-39

Screening data as filed in PubChem.
